Measured values from PubChem BioAssay (NCI).
Compounds without any hit were thinned out: in the full panel of roughly 79,000, 15% have a hit. The source made the active and inactive calls. No stated cut-off is given here; in the data, active means growth inhibition above about 70%; inactive means the rest.

Columns and labels:
[1] = NCI Yeast Anticancer Drug Screen. Data for the wt1 strain (AID 149);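 further: 0% = growth of vehicle-treated wt1 cultures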; details: S. cerevisiae wt1 strain (SPY 50644) growth inhibition, hits give high values
Method in brief: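 wt1 strain grown with compound or vehicle; inhibition taken from the growth difference.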

[2] = NCI Yeast Anticancer Drug Screen. Data for the rad50EPP+ strain (AID 151);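 further: 0% = growth of vehicle-treated control cultures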; details: S. cerevisiae rad50 mutant strain, hits give high values
Method in brief: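 Compounds were applied to the rad50EPP+ yeast strain, which bears a defined DNA repair alteration, and growth inhibition was determined relative to vehicle-treated cultures.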

[3] = NCI Yeast Anticancer Drug Screen. Data for the mgt1 strain (AID 153); details: S. cerevisiae mgt1 mutant growth inhibition, hits give high values
Method in brief: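 Strain: mgt1 yeast, one of a set carrying defined DNA damage repair or cell cycle control alterations. Compound-treated growth compared with vehicle.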

[4] = NCI Yeast Anticancer Drug Screen. Data for the rad50 strain (AID 155);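 further: 0% = growth of vehicle-only cultures of the same strain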; details: S. cerevisiae rad50 strain growth inhibition, hits give high values
Method in brief: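 DNA repair mutant yeast, compound exposure, growth read-out; inhibition is taken relative to vehicle.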

[5] = NCI Yeast Anticancer Drug Screen. Data for the mec2-1 strain (AID 157); details: S. cerevisiae mec2-1 strain, hits give high values
Method in brief: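 Strain: mec2-1 (DNA repair/cell cycle alteration). Compound exposure, then growth measured; inhibition expressed relative to vehicle.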

[6] = NCI Yeast Anticancer Drug Screen. Data for the sgs1 mgt1 strain (AID 161);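 further: 0% = growth of cultures given vehicle only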; details: S. cerevisiae sgs1 mgt1 strain, hits give high values
Method in brief: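 Test agents were incubated with a DNA-repair-mutant yeast strain. Growth was then read and compared against vehicle-treated controls.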

[7] = NCI Yeast Anticancer Drug Screen. Data for the CLN2oe strain (AID 163);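 further: 0% = growth of vehicle-only control cultures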; details: S. cerevisiae CLN2oe strain, hits give high values
Method in brief: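 Growth of a genetically modified yeast strain is measured after compound exposure and compared with cultures given vehicle alone.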

[8] = NCI Yeast Anticancer Drug Screen. Data for the bub3 strain (AID 167); details: S. cerevisiae bub3 mutant strain, hits give high values
Method in brief: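 In this screen, a yeast mutant lacking normal mitotic checkpoint function is challenged with compound. Relative growth versus vehicle gives the inhibition value.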

[9] = NCI Yeast Anticancer Drug Screen. Data for the wt2 strain (AID 169);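 further: 0% = growth of vehicle-treated yeast cultures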; details: S. cerevisiae wt2 strain growth inhibition, hits give high values
Method in brief: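 This strain belongs to a panel of yeast strains with defined genetic alterations in DNA damage repair or cell cycle control. Compounds are applied, and growth inhibition is measured against vehicle-treated cultures.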

[10] = NCI Yeast Anticancer Drug Screen. Data for the mlh1 strain (AID 171);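 further: 0% = growth of vehicle-treated control cultures of the same strain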; details: S. cerevisiae mlh1 strain growth inhibition, hits give high values
Method in brief: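 Growth of the mutant yeast strain after compound exposure, expressed as inhibition relative to vehicle-only controls.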

[11] = NCI Yeast Anticancer Drug Screen. Data for the sgs1 strain (AID 173);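 further: 0% = growth of vehicle-only control cultures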; details: S. cerevisiae sgs1 mutant, hits give high values
Method in brief: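 Growth of a yeast strain bearing a defined genetic alteration is measured after compound treatment. Inhibition is expressed relative to vehicle-only controls.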

[12] = NCI Yeast Anticancer Drug Screen. Data for the mlh1 rad18 strain (AID 175); details: S. cerevisiae mlh1 rad18 strain growth inhibition, hits give high values
Method in brief: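 Read-out is yeast growth inhibition, calculated against vehicle-only controls. The compound was applied to a strain engineered with DNA damage repair alterations.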

[13] = NCI Yeast Anticancer Drug Screen. Data for the rad18 strain (AID 177); details: S. cerevisiae rad18 mutant growth inhibition, hits give high values
Method in brief: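 Growth of the mutant yeast strain after compound exposure, normalised to vehicle-only cultures.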

[14] = NCI Yeast Anticancer Drug Screen. Data for the rad14 strain (AID 159);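 further: 0% = growth of vehicle-treated control cultures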; details: S. cerevisiae rad14 strain growth inhibition, hits give high values
Method in brief: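 DNA repair-defective yeast, compound-exposed; % growth inhibition derived by comparison with vehicle-treated controls.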

[15] = NCI Yeast Anticancer Drug Screen. Data for the cln2 rad14 strain (AID 165);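 further: 0% = growth equal to vehicle treated cultures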; details: S. cerevisiae cln2 rad14 strain, hits give high values
Method in brief: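 Compounds are applied to the cln2 rad14 yeast strain, and growth is then compared with that of vehicle-treated cultures to give inhibition.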

[16] = at 5.0 µM (retest, dose inferred, filed as 0.5)
[17] = at 50.0 µM (retest, dose inferred, filed as 5.0)

Measured: growth inhibition

CC(C)(C)[Si](C)(C)OCC1OC(n2cnc3c(N)ncnc32)C2OC(=S)OC12 (stereo not given)
active: [4]; at 100.0 µM 98% | [11]; at 100.0 µM 80% | [13]; at 100.0 µM 86%
inactive: [1]; at 1.2 µM 1% | [1]; at 3.7 µM -1% | [1]; at 11.0 µM 0% | [1]; at 33.0 µM 2% | [1]; at 100.0 µM 17% | [2]; at 1.2 µM -5% | [2]; at 3.7 µM -6% | [2]; at 11.0 µM -3% | [2]; at 33.0 µM 3% | [2]; at 100.0 µM 8% | [3]; at 1.2 µM -1% | [3]; at 3.7 µM 0% | [3]; at 11.0 µM 0% | [3]; at 33.0 µM -29% | [3]; at 100.0 µM 14% | [4]; at 1.2 µM -1% | [4]; at 3.7 µM 5% | [4]; [16] 5% | [4]; at 11.0 µM -19% | [4]; at 33.0 µM 17% | [4]; [17] 45% | [4]; at 50.0 µM 4.45% | [5]; at 1.2 µM 0% | [5]; at 3.7 µM 2% | [5]; [16] 5% | [5]; at 11.0 µM 2% | [5]; at 33.0 µM 7% | [5]; [17] 56% | [5]; at 50.0 µM 40% | [5]; at 100.0 µM 28% | [6]; [16] 5% | [6]; [17] 29% | [6]; at 50.0 µM 11.6% | [7]; at 1.2 µM -2% | [7]; at 3.7 µM -3% | [7]; at 11.0 µM -1% | [7]; at 33.0 µM -2% | [7]; at 100.0 µM 9% | [8]; at 1.2 µM 0% | [8]; at 3.7 µM 2% | [8]; [16] -42% | [8]; at 11.0 µM 3% | [8]; at 33.0 µM 3% | [8]; [17] 3% | [8]; at 50.0 µM 48.4% | [8]; at 100.0 µM 10% | [9]; at 1.2 µM -1% | [9]; at 3.7 µM 9% | [9]; at 11.0 µM 1% | [9]; at 33.0 µM 2% | [9]; at 100.0 µM 36% | [10]; at 1.2 µM -1% | [10]; at 3.7 µM -2% | [10]; at 11.0 µM -3% | [10]; at 33.0 µM 0% | [10]; at 100.0 µM 37% | [11]; at 1.2 µM -1% | [11]; at 3.7 µM 2% | [11]; at 11.0 µM 4% | [11]; at 33.0 µM 14% | [12]; [16] 7% | [12]; [17] 22% | [12]; at 50.0 µM 48.1% | [13]; at 1.2 µM -1% | [13]; at 3.7 µM 1% | [13]; at 11.0 µM 6% | [13]; at 33.0 µM 22%

NNc1nnc(-c2ccccc2)nc1Cc1ccccc1
inactive: [1]; at 1.2 µM -25% | [1]; at 3.7 µM -15% | [1]; at 11.0 µM -7% | [2]; at 1.2 µM -12% | [2]; at 3.7 µM -3% | [2]; at 11.0 µM 12% | [2]; at 33.0 µM 48% | [4]; at 1.2 µM 4% | [4]; at 3.7 µM -1% | [4]; [16] -35% | [4]; at 11.0 µM 10% | [4]; [17] -4% | [4]; at 50.0 µM 67.1% | [5]; at 1.2 µM -11% | [5]; at 3.7 µM -9% | [5]; [16] 2% | [5]; at 11.0 µM -8% | [14]; at 1.2 µM -8% | [14]; at 3.7 µM -16% | [14]; at 11.0 µM -12% | [6]; [16] -7% | [7]; at 1.2 µM 25% | [7]; at 3.7 µM 18% | [7]; at 11.0 µM 11% | [15]; [16] 12% | [8]; at 1.2 µM 16% | [8]; at 3.7 µM 5% | [8]; [16] -9% | [8]; at 11.0 µM -17% | [9]; at 1.2 µM -34% | [9]; at 3.7 µM -30% | [9]; at 11.0 µM -11% | [10]; at 1.2 µM 6% | [10]; at 3.7 µM 4% | [10]; at 11.0 µM 27%
active: [1]; at 33.0 µM 96% | [1]; at 100.0 µM 88% | [2]; at 100.0 µM 90% | [4]; at 33.0 µM 96% | [4]; at 100.0 µM 93% | [5]; at 33.0 µM 95% | [5]; [17] 90% | [5]; at 50.0 µM 91.3% | [5]; at 100.0 µM 87% | [14]; at 33.0 µM 96% | [14]; at 100.0 µM 91% | [6]; [17] 95% | [6]; at 50.0 µM 82.9% | [7]; at 33.0 µM 97% | [7]; at 100.0 µM 93% | [15]; [17] 80% | [15]; at 50.0 µM 86% | [8]; at 33.0 µM 97% | [8]; [17] 96% | [8]; at 50.0 µM 89% | [8]; at 100.0 µM 90% | [9]; at 33.0 µM 95% | [9]; at 100.0 µM 91% | [10]; at 33.0 µM 97% | [10]; at 100.0 µM 83%
